# Results reported in the supplement of paper PMC3334620.
# In all, about 33,000 sequences were measured (“E-score (-0.5 to 0.5)”: median about -0.011, highest 2% from about 0.28 on). The sample as a whole holds a higher share of the highest values than the screen did.
# Target: T1, Gcr1 (UniProt P07261)
# T1 sequence: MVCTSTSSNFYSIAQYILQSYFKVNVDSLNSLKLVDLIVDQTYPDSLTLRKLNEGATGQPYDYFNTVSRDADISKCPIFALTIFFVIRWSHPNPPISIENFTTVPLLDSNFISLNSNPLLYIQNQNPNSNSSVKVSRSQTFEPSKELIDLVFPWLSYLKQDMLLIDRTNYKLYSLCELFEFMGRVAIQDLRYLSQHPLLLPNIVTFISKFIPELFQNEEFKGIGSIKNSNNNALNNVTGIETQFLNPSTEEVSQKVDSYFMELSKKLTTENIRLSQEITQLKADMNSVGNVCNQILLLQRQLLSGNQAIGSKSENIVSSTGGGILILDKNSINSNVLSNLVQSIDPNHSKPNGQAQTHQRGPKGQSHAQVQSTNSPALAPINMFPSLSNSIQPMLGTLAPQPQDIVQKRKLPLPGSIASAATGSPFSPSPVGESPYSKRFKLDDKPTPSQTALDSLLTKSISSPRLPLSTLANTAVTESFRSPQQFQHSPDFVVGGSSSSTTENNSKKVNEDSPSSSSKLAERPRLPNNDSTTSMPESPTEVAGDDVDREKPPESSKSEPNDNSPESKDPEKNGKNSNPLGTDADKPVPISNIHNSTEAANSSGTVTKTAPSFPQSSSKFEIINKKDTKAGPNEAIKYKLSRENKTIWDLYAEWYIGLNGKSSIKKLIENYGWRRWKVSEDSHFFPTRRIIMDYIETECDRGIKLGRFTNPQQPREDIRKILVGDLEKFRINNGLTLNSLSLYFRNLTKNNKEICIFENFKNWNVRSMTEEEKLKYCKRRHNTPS
# Test: PBM E-score (8-mer binding enrichment) (E-score (-0.5 to 0.5)); higher = stronger / more preferred TF binding
# Settings: protein concentration: 100 nM; construct: GST-full length
# Protocol: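 Universal 'all 10-mer' protein binding microarrays (Agilent AMADID 015681) probed with GST-tagged S. cerevisiae TFs (full-length or DBD) made by in vitro transcription/translation (PURExpress), about 100-200 nM. Bound TF was detected with fluorescent anti-GST. Each ungapped 8-mer (which stands for itself and its reverse complement) is scored by the PBM enrichment score (E-score), a modified Wilcoxon-Mann-Whitney statistic from -0.5 to +0.5, computed with the Universal PBM Analysis Suite. Scale: above 0.35 generally sequence-specific binding.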
row,Sequence,PBM E-score
1,GCGCAGCC,0.292
2,TAATGGAA,0.28
3,AGGCCGCG,0.0497
4,ACGTAGCC,0.14
5,GGGGTCCA,0.0846
6,CATGCTGA,-0.229
7,AGTGGATA,0.0533
8,AAGCAGCC,0.308
9,TCTGCCAA,0.00421
10,CGCAGAGC,-0.291
11,AGGGTTCG,-0.0648
12,AGCAACCT,0.316
13,ATGGATGG,-0.034
14,AAACAGGA,0.363
15,AGCAGCCA,0.35
16,GAGGACAC,-0.225
17,GCCACAAA,0.0996
18,CCAGAAGA,0.187
19,AAGCGTCA,-0.0114
20,AATCTGGT,0.281
21,ATCGAGGC,-0.0857
22,GCCGGAAC,0.247
23,CCAGCCGC,-0.0253
24,ACCCTCCG,-0.333
25,CATTCGGA,0.00656

row,Sequence,PBM E-score
1,GAGATCCC,0.0362
2,CCCAGTCC,-0.0352
3,ACAGCTCA,-0.146
4,AGACGCCG,0.421
5,CGACCCAC,-0.0741
6,GGCGCCCA,0.398
7,CCCCTGAA,0.0139
8,AAAGAATA,-0.0583
9,AGACGGAA,-0.0525
10,GCCGAGTA,0.115
11,GCCACTAC,0.305
12,CCCTACTA,0.0892
13,CAACCAAG,0.0892
14,ACAGGATA,0.177
15,CTTCCGGC,0.111
16,GGTTCCAA,0.391
17,TCAGCTGA,-0.106
18,GCGTCTCA,0.146
19,GCATCTAA,0.303
20,ATACGCAG,0.281
21,AGGGTCGG,-0.133
22,GGGGTTTA,-0.117
23,CGGACGCC,0.416
24,ATCCGACA,-0.019
25,CAAATGGG,-0.0381

row,Sequence,PBM E-score
1,CCTGGAAG,0.0765
2,CGGGTGCA,0.0724
3,CGCAGCTC,0.09
4,AAACAGGC,-0.117
5,ATGGAAGC,0.344
6,ACGGTGTC,-0.168
7,AGGAACCA,0.203
8,GTAAAGGA,0.149
9,ACCGGGCT,0.113
10,AGTAGAAC,0.0351
11,GAGCACAC,-0.271
12,AGCAGCAG,-0.0192
13,AGACGCAG,0.0695
14,CGGGAAAC,0.191
15,CCATCCCA,-0.053
16,GGGCTACC,0.302
17,CCAGCTTA,-0.0932
18,GATGGATA,0.0193
19,TCGGGACA,-0.0131
20,GAGGATAC,-0.00197
21,AGGGACCC,-0.0366
22,AGGACGCC,0.453
23,CAATCGGG,0.0633
24,AGGTAGCC,0.238
25,ATTACAGG,0.355

row,Sequence,PBM E-score
1,GGCGTCTA,0.342
2,CTTATAAC,-0.0336
3,AATAAGAT,0.0233
4,AGAAGCTC,0.273
5,TGCTCCCA,-0.0935
6,GGTTCCAC,0.305
7,CGCTCCCA,0.132
8,AGAGCTGG,-0.143
9,CTTCCACA,0.349
10,AGATTCCC,0.265
11,CGGCGTCC,0.412
12,CTATGCGA,-0.14
13,ACTTCGTA,0.0106
14,CTAGCACA,-0.181
15,CCGGTATC,0.288
16,ACCGAATA,-0.0481
17,CTGGCTTA,-0.159
18,ACGAAGAT,0.00119
19,ATGGATAG,-0.00601
20,CCCAGAAG,0.233
21,CAGGAACG,0.118
22,CCATCCAC,-0.0219
23,AGGTTCCG,0.205
24,AGAGCATG,-0.0857
25,TATACGCA,0.285

row,Sequence,PBM E-score
1,GATGGGAA,0.123
2,AATAGCGC,0.0793
3,CGGGCTGA,-0.241
4,CACCGGAA,0.266
5,CCCGGTCC,-0.0935
6,GTCCAAGA,0.149
7,ATAGCATC,0.0848
8,CAAAACGC,0.025
9,CCGGAATC,0.219
10,AGAGCTTA,-0.119
11,AAGTCTCG,-0.336
12,ATAGATTC,0.114
13,ATTGCCGA,-0.127
14,ATTTTACG,0.337
15,ACCTATAG,0.161
16,TCCCGCAA,0.0539
17,CTGGTGCC,0.352
18,GCACCCAA,0.303
19,GCACTTCC,0.168
20,GCACGCCC,-0.122
21,AGCCCGCA,0.225
22,CGCACCCA,0.236
23,CGCAGCTA,0.34
24,AGCACGCT,-0.123
25,AATGGGAG,0.0925

row,Sequence,PBM E-score
1,TTTCCAAA,0.178
2,CCGGAAGA,0.043
3,CTCAGAAA,-0.133
4,CACTGGAA,0.318
5,ACCAGAAA,0.0905
6,GCTGTAGA,-0.0143
7,CAAGCTTC,0.232
8,CATTACAG,-0.0702
9,CGGATTTC,-0.122
10,TACAGGAA,0.394
11,TGAGAAAA,0.0932
12,AATTACAG,0.283
13,CGGAATTC,0.242
14,CAGGCAGC,0.285
15,ATGGAATC,0.29
16,GTTAAATA,0.0652
17,AGATCCCC,0.156
18,CCTTCCAA,-0.0431
19,CCCGATGC,-0.124
20,ATATTATG,0.132
21,GAAGCCCC,0.381
22,AGTCTCCA,0.0915
23,CCGGTTGA,0.0186
24,ATCCACTG,0.0833
25,CGACTCCA,0.0419

row,Sequence,PBM E-score
1,CCGCATCG,-0.0819
2,CCCATAGC,-0.16
3,AGTCAGCG,0.0668
4,GGGGAGCA,-0.103
5,ATCGTGGA,0.148
6,CCATTTAA,0.304
7,AGCCTTGA,-0.273
8,CGACGCTA,0.0406
9,ATTCCAAG,0.196
10,CTTTCGAA,-0.0912
11,CACCAGAA,0.15
12,CATAACCC,-0.121
13,CCCACAAA,0.305
14,CTCTAAAC,0.0413
15,AGTGGCAG,0.287
16,ACCATTTA,0.0518
17,CAGTGATA,0.0897
18,AATAGCCG,-0.0191
19,CATGGTGC,0.0809
20,GAGCCGTA,0.0183
21,CCGGATTC,0.313
22,GAAGTCAC,0.00882
23,GATACCAC,0.329
24,CGGGTATC,0.131
25,CGGGTTCA,-0.204
